Only some compounds are listed: those with a hit (about 19% of all), similar ones and a draw of the others.
RORg inh = qHTS for inhibitors of ROR gamma transcriptional activity | Potency, µM (top dose mostly 53.6 µM), for the others: at the highest dose activity change, negative = inhibition, usual class: inhibitors | Drosophila S2 Gal4-RORgamma UAS-luciferase reporter, 20 h | 310,000 tested, 5.4% active | Nuclear receptor ROR-gamma (Mus musculus), P51450; also: nearly all actives have a fitted effect of over 60% in size
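Luminescence from a UAS-regulated Photinus luciferase reporter in stably transfected Drosophila Schneider cells is measured; decreased signal marks ROR gamma inhibition. Fusion expression is induced by 700 uM copper sulfate for 20 hr.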
TDP1 cell noCPT = qHTS for Inhibitors of human tyrosyl-DNA phosphodiesterase 1 (TDP1): qHTS in cells in absence of CPT; AID 686978, 2013; Potency, µM (top dose mostly 46.2 µM), without a hit: top-dose activity change, negative = growth inhibition, usual class: inhibitors; 420,000 tested, 15% active; DT40 Tdp1-/- hTDP1 cells, no CPT, ATP luminescence, 48 h; also: nearly all actives have a fitted effect of over 55% in size
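Readout: luminescence from CellTiter-Glo after 30 min in the dark at RT. Cells: DT40 Tdp1-/- with stable hTDP1, 400/well. Exposure: compounds alone, ≥48 hr, 37 °C.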
Gal4-VP16 FLuc = VP16 counterscreen qHTS for inhibitors of ROR gamma transcriptional activity; Potency, µM (titrated, usually from 53.6 µM), without a hit: at the highest dose activity, negative = inhibition, actives largely listed as inhibitors; Drosophila S2 Gal4-VP16 UAS-luciferase, luminescence, 20 h; 310,000 tested, 3.5% active; AID 2546, 2010;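 also: Gal4-VP16 expression switched on by copper sulfate through the metallothionein promoter; nearly all actives have a fitted effect of over 50% in size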
TDP1 cell CPT = qHTS for Inhibitors of human tyrosyl-DNA phosphodiesterase 1 (TDP1): qHTS in cells in presence of CPT; 420,000 tested, 12% active; AID 686979, 2013; chicken DT40 Tdp1-/-;hTDP1 cells + 20 nM CPT, ATP luminescence, 48 h; Potency, µM (highest dose often 46.2 µM), without a hit: top-dose activity change, negative = growth inhibition, actives largely listed as inhibitors; also: nearly all actives have a fitted effect of over 55% in size
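Chicken DT40 Tdp1-/- cells stably complemented with human TDP1 were seeded at 400 cells/well in medium containing 20 nM camptothecin, exposed to pin-transferred compounds, and grown at 37 °C for at least 48 hr. Viability was read as ATP luminescence.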
TDP1 inh = qHTS Assay for Inhibitors of Tyrosyl-DNA Phosphodiesterase (TDP1); recombinant TDP1, AlphaScreen DNA substrate cleavage; Potency, µM (titrated, usually from 130 µM), for the others: top-dose activity change, negative = inhibition, hits mostly inhibitors; Tyrosyl-DNA phosphodiesterase 1 (Homo sapiens), Q9NUW8; 350,000 tested, 0.28% active; also: nearly all actives have a fitted effect of over 40% in size
Target sequence (Q9NUW8 whole entry, looked up): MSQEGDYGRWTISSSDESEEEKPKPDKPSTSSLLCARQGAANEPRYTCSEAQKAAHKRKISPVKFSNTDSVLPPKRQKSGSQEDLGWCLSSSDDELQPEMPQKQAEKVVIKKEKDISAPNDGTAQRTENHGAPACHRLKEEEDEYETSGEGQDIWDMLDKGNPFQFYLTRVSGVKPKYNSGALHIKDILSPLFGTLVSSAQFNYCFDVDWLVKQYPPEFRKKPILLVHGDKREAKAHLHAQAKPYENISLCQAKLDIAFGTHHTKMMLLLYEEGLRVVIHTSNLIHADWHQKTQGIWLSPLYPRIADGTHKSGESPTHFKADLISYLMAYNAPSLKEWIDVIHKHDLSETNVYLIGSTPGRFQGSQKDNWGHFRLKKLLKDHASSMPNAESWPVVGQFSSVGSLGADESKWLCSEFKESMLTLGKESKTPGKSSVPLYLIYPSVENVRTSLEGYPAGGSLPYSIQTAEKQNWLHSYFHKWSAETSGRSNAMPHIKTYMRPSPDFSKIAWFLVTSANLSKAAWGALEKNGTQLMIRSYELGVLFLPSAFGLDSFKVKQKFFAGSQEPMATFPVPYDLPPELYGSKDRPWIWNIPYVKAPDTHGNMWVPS
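E. coli-derived human Tdp1, 1 nM final. Cpd preinc 15 min RT; substrate 15 nM final, 5 min RT; AS bead mix 10 ug/ml final, 10 min RT. Signal loss = tyrosine-FITC cleavage. No-enzyme wells = max signal.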
Active calls of the source: *; ? = inconclusive; . = no result given; ! = a repeat was not active; [ ] = another dose, or the depositor's remark. Calls follow the shape of the dose curve; as a rule, active = well fitted curve in the direction sought with a large enough effect; inconclusive = small, poorly fitted or top-dose-only effect, or another doubt; inactive = no such curve, though single readings can be large; an effect the other way counts as inactive or inconclusive. % is scaled to controls: 0 for no effect and ±100 for the full control effect; potency is read from the fitted curve at half-maximal effect.

SMILES | RORg inh | TDP1 cell noCPT | Gal4-VP16 FLuc | TDP1 cell CPT | TDP1 inh
C[C@@]12CC[C@H](O)C[C@@H]1CC[C@H]1[C@@H]2C[C@@H](O)[C@]2(C)[C@@H](C3=CC(=O)OC3)CC[C@]12O | 10%[16.9 µM] | . | -4%[17 µM] | . | 11%[21 µM]
C=CCn1c(O)c(/C(CC)=N/NC(=S)Nc2ccccc2)c(=O)[nH]c1=O | ? | -1% | 3% | 9% | 40µM*
CCC(CO)Nc1ccc([N+](=O)[O-])c2cccnc12 (centres undefined) | 0% | ? | 1% | ? | 0%
CN1CCN(C(=O)COc2ccc(-c3nc4ccccc4s3)cc2)CC1 | 5µM* | 18µM* | 10µM* | -30% | 6%
Cc1nnc(NC(=O)c2cccn(Cc3ccccc3)c2=O)s1 | . | -11% | . | 2% | 5%
Oc1cccc2nc3ccccc3nc12 | ? | ? | 5µM* | ? | 0%
O=[N+]([O-])c1ccc(N2CCCCCC2)c2ncccc12 | -11% | 19% | -9% | -2% | 10%
O=C1NC(=O)C(=Cc2ccc(-c3ccccc3[N+](=O)[O-])o2)C(=O)N1 | -6% | 13µM* | ? | 7.3µM* | -8%
CCCCCOc1ccc(C)cc1CN(CCCl)CCCl | ? | 16µM* | ? | 16µM* | -5%
O=P(N1CC1)(N1CC1)N1CCc2ccccc21 | . | 8.2µM* | . | 7.3µM* | .
O=c1cccc2n1CC1CC2CN(c2nc(N3CCCCC3)nc(N3CCCCC3)n2)C1 (centres undefined) | 8% | ? | 8% | -13% | 4%
Oc1ccc([C@H]2CNCc3c2ccc(O)c3O)cc1O | . | -80% | . | ? | .
CN(C)C(=O)Oc1ccc2c(c1)O/C(=C\c1ccc(Cl)cc1)C2=O | 43% | ? | 21% | -30% | .
NC(Cc1ccc(Cl)cc1)c1csc(Nc2cnccn2)n1 (centres undefined) | . | -83% | . | -89% | .
CCC12CN3CCN(CC(C3)/C1=N\O)C2 | -1% | 9% | 0% | 8% | 3%
COc1cc2c(c(OC)c1OC)-c1ccc(O)cc1C(NC(C)=O)CC2 (centres undefined) | . | 0.18µM* | . | 0.21µM* | .
NCC[C@H](NC(=O)[C@@H](N)CCCN=C(N)N[N+](=O)[O-])C(N)=O | 2% | . | 2% | . | 12%
O=[N+]([O-])OC1CO[C@H]2C(O[N+](=O)[O-])COC12 (some centres undefined) | 18% | . | -6% | . | 4%
CCCc1nn(C)c2c1C(c1ccncc1)C(C#N)=C(N)O2 (centres undefined) | -26% | 29µM* | -1% | ? | .
COC(=O)C1=C(c2ccc(OCc3ccccc3)cc2)C[C@@H]2CC[C@H]1N2C(=O)NCCCc1ccccc1 | . | 13µM* | . | 15µM* | 3%
O=C1NC(=O)N(c2ccc(F)cc2)C(=O)/C1=C/c1ccsc1 | 0% | 0% | -4% | -2% | -3%
COC(=O)C[C@@](O)(CCC(C)(C)O)C(=O)O[C@@H]1C(OC)=C[C@]23CCCN2CCc2cc4c(cc2[C@@H]13)OCO4 | 0.089µM* | . | 0.11µM* | . | 4%
CCCCOC(=O)c1ccccc1C(=O)OCc1ccccc1 | ? | -8% | 5% | 19% | 40µM*!
COC1C(O)C(C)O[C@@H](OC2CC[C@@]3(C)C4CC[C@]5(C)C(C6=CC(=O)OC6)CC[C@@]5(O)C4CC[C@@H]3C2)C1O (some centres undefined) | ? | 0.65µM* | -11% | 1µM* | 14%[56.1 µM]
COc1ccc(CCC(=O)NCCc2cnc[nH]2)cc1 | 2% | 10% | 12% | 7% | .
SMILES | RORg inh | TDP1 cell noCPT | Gal4-VP16 FLuc | TDP1 cell CPT | TDP1 inh
Cc1nn(Cc2ccccc2)c(C)c1C(=O)NCc1ccccc1F | 11% | -20% | -4% | -3% | 4%
CN(C(=O)CCN1C(=O)/C(=C/c2ccc(F)cc2)SC1=S)C1CCS(=O)(=O)C1 (centres undefined) | . | 21µM* | . | 21µM* | .
CCCCOc1ccc(CNC(=O)c2cc3n(n2)CCCN(Cc2ccc(C)cc2)C3=O)cc1 | . | 13µM* | . | 21µM* | 6%
O=C(CCl)c1ccc(O)c(O)c1 | . | 11µM* | . | ? | .
CCCS(=O)(=O)N1CCCC(C(=O)N2CCC3(CC2)OCCO3)C1 (centres undefined) | -5% | -1% | 3% | -12% | 3%
C=C1[C@@H](OC(C)=O)[C@]23C[C@@H]1[C@@H](OC(C)=O)CC2[C@]12C4C[C@H]3[C@H]1N(CC)C[C@]4(C)CC[C@@H]2O (some centres undefined) | . | -13% | . | 2% | .
O=C(c1ccc2c(c1)N(Cc1ccc(F)cc1)CCS2)N1CCC2(CC1)OCCO2 | 5% | ? | -2% | ? | 5%
O=C1NC(=O)C(=Cc2ccccc2[N+](=O)[O-])C(=O)N1 | . | 16µM* | . | 15µM* | .
C#CCN(C[C@@H]1[C@@H](OC(=O)Nc2c(C)noc2C)[C@@H](OC(=O)Nc2c(C)noc2C)Cn2c(=O)n(CCCCCC)c(=O)n21)S(=O)(=O)c1ccc(C)cc1 | . | 21µM* | . | 18µM* | .
CCC(=O)[C@@H](C)[C@@H](O)[C@H](C)C[C@@H](C)C1OC(=O)C[C@@]2(O)CC=C(C)C(O2)C(C)=CCCC[C@H](O[C@H]2C[C@@H](OC(N)=O)[C@H](O)[C@@H](C)O2)C=C[C@H](C)C[C@H]1C (some centres undefined) | . | 0.52µM* | . | 0.46µM* | .
COc1cccc2c1C(=O)c1c(O)c3c(c(O)c1C2=O)CC(O)(C(C)=NO)CC3OC1CC(N)C(O)C(C)O1 (centres undefined) | . | 0.18µM* | . | 0.21µM* | .
CC(=O)Nc1ccc(C2CN(C)CC2C(=O)c2ccc(Cl)cc2)cc1 (centres undefined) | 12% | 0% | 13%[10 µM] | 3% | 5%
CCC(C)OC(=O)c1c(N)n(Cc2cccs2)c2nc3ccccc3nc12 (centres undefined) | ? | ? | ? | ? | -2%
CC(C)(C)C(=O)OC[N+](C)(C)CCOC(=O)C(O)(c1ccccc1)C1CCCC1 (centres undefined) | -29% | -24% | 0% | 0% | 2%
O=C1CS[C@@H](c2ccccc2Cl)c2cc(Cl)ccc2N1 | 14% | ? | -5% | -8% | 11%
Cn1nnc(CC[N+](C)(C)C)n1 | 11% | -24% | -1% | 6% | .
CCCCCCCCOC(=O)c1ccccc1C(=O)OCCCCCCCC | 1%[10 µM] | 0% | -6% | -7% | 2%
CC(C)Oc1cc(-n2c(=S)[nH]c3ccccc3c2=O)c(Cl)cc1Cl | 2.8µM* | 16µM* | 5µM* | ? | 8%
C[C@@]1(CO)[C@H](O)CC[C@@]2(C)[C@H]1CC[C@H]1C[C@@H]3C[C@@]12CC[C@]3(O)CO | -3% | 0.13µM* | 1% | 0.1µM* | 4%
CCN1CCN(c2ccc(N)cc2C)CC1 | 8% | 13µM* | -14% | 12µM* | 4%
c1ccc2c(c1)Sc1ccccc1N2C[C@@H]1CN2CCC1CC2 | . | -3% | . | -5% | .
COc1ccc2[nH]c(C)c(CCNCc3cc(OC)c4c(c3)OCO4)c2c1 | . | ? | . | ? | 8%

Source: PubChem (National Center for Advancing Translational Sciences (NCATS))
